# Data: ChEMBL document CHEMBL4513216, “Probing the Open Global Health Chemical Diversity Library for Multistage-Active Starting Points for Next-Generation Antimalarials” (ACS Infect Dis, 2020)
# About 8,600 (12%) of roughly 69,000 compounds showed an effect of 50% or more. The list comes from a sample in which strong results are over-represented; it also holds similar structures and randomly drawn compounds.
# System: Plasmodium berghei
# Experiment: Screen against P. berghei liver stage (PbLuc), transformed with Luciferase, at 10uM
# Format: functional, HepG2
# Conditions: tested at 10 uM
row,Structure (SMILES),INHIBITION
1,CN1CC(C(=O)Nc2ccc(OCC(F)(F)C(F)F)nc2)CC1=O (stereo not drawn),-14.6%
2,CN(C)CCN(C)C(=O)Cn1cccc2cc(-c3ccc(F)cc3)nc1-2,26.7%
3,Cc1ccc(C(=O)NCC2(O)CCOCC2)cc1F,48.4%
4,CCC(CC)(CNC(=O)NC1CCCC1(C)C)S(C)(=O)=O (stereo not drawn),2.49%
5,CCc1nnc(CN2CCC(C3CCCCCN3C(=O)C3CC3)CC2)o1 (stereo not drawn),62.8%
6,Nc1nc(Cn2ccnc2-c2cc(CN3CCCC3)cs2)cs1,42.1%
7,CCOCC1CN(Cc2ccncc2)Cc2nn(C)cc21 (stereo not drawn),29.9%
8,COc1cnc(CSc2nnc(C)s2)cc1OCC(=O)NC1CCCC1,43.3%
9,COc1cc(NC(=O)N(C)CC2CC2)ncn1,1.84%
10,Cc1cccc(CN2CC[C@H]3O[C@H](C(=O)Nc4cnccn4)CC[C@H]32)n1,34.3%
11,COCCCN1CC2(CCN(C(=O)Cc3csc(C)n3)CC2)CC1=O,-44.8%
12,O=C(C1CN(CC2CCOCC2)CC12CCOCC2)N1CCCC1 (stereo not drawn),29.8%
13,CC(C)NC(=O)[C@@H]1CC[C@@H]2[C@@H](CCN2Cc2ccc3ccccc3n2)O1,31.9%
14,CNc1cncc(C2CCCN2S(=O)(=O)c2ccc(F)cc2)n1 (stereo not drawn),35.2%
15,COc1c(CNCc2cccnc2N2CCOCC2)c(C)nn1C,-7.7%
16,Cc1ccc(C2CN(C(=O)c3c(C)cc(C)[nH]c3=O)CCO2)c(C)c1 (stereo not drawn),55%
17,CN1CC2(CCN(C(=O)c3ccc4c(=O)n(C)cnc4c3)CC2)CC1=O,32.5%
18,O=C(NCc1ccc(CO)cc1)C1CCOc2ccccc2C1 (stereo not drawn),5.91%
19,Cc1nc2c(cc1C(=O)Nc1ccccc1Cl)c(=O)n(C)c(=O)n2C,18.6%
20,Cc1ccccc1S(=O)(=O)NC(=O)C1(c2ccccc2)CCC1,35.2%
21,O=C(CCNC(=O)c1ccoc1)Nc1ccc(F)cc1F,59%
22,c1cc(CN2CCC3(CCOCC3COCC3CC3)CC2)ccn1 (stereo not drawn),-20.8%

row,Structure (SMILES),INHIBITION
1,c1cnn(CC2CCCCN2c2ncnc3sccc23)c1 (stereo not drawn),18.2%
2,NS(=O)(=O)c1cccc(CNc2nccc(C(F)(F)F)n2)c1,-14.6%
3,CCc1nc(CN(C(C)=O)C2CCN(Cc3cnc(C)cn3)C2)no1 (stereo not drawn),12.4%
4,CNC(=O)CN1CCC(NC(=O)Cc2ccc3c(c2)OCCO3)CC1,-53.2%
5,COCc1ccc(OC)c(CNC2CCCNC2=O)c1 (stereo not drawn),-9.51%
6,CCNC(=O)CN1CCc2c(Br)ccc(F)c2C1,-18.3%
7,O=C(NCC(=O)N1CCc2ccccc2C1)c1ccoc1,26.3%
8,O=C(c1nccc2ccccc12)N1CCCCC1Cn1cccn1 (stereo not drawn),3.73%
9,O=C1CC(c2ccc3c(c2)OCO3)c2c(n3ccsc3nc2=O)N1 (stereo not drawn),5.85%
10,O=C(CCc1nc(-c2cccnc2)no1)NCC1CCN(C2CC2)C1 (stereo not drawn),11%
11,CC(C)N1C(=O)CO[C@H]2CCN(C(=O)c3ccc4c(c3)CCC4)CC[C@@H]21,20.105%
12,Cc1nc2cc(O)nn2c(C)c1CCC(=O)NCCc1ccccc1,22.3%
13,CCOc1ccc(OCC(O)CN2CCN(S(C)(=O)=O)CC2)cc1 (stereo not drawn),-67.3%
14,COc1cccc(-n2cc3[nH]c(=O)n(C(C)C)n3c2=O)c1,-34%
15,Cc1nc(N)nc(C)c1CC(=O)NCc1ccc2nonc2c1,61.2%
16,CCn1nnc2c1C(COCCN(C)C)CN(Cc1ccc(C)s1)C2 (stereo not drawn),-22.1%
17,Cc1ccccc1NC(=O)N1CCN(C(=O)C2CC2)[C@@H]2CS(=O)(=O)C[C@@H]21,-5.22%
18,O=C(c1cc(-n2cccn2)ccn1)N1CCOc2ccncc21,52.9%
19,CN(CC1(O)CCCC1)C(=O)c1cccc(Nc2cnccn2)c1,22%
20,Fc1cnc(N2CCC3(CCCN(c4nncs4)C3)C2)nc1 (stereo not drawn),4.68%
21,O=C(COC1CCCC1)NC(C(=O)Nc1cc[nH]n1)c1ccccc1 (stereo not drawn),62.6%
22,Cc1nc(N2C[C@@H](CN3CCCN(C)CC3)[C@@H](CO)C2)c2sccc2n1,26.6%

row,Structure (SMILES),INHIBITION
1,CC(C)COCC(NC(=O)c1ccccn1)c1ccco1 (stereo not drawn),8.25%
2,Nc1cc(-c2cccs2)nn(CC(=O)NCC2CCCCC2)c1=O,6.32%
3,COc1ccc(NC(=O)C2CC(=O)N(C)C2)cn1 (stereo not drawn),45.7%
4,CN(C)C(=O)CO[C@H]1CN(Cc2cccc(C#N)c2)[C@@H]2COC[C@H]12,7.31%
5,O=C(NCCN1CCOCC1)c1cnc(Cc2ccc(F)cc2)s1,63.7%
6,CN(C)CCN1CCCC12CCN(C(=O)c1cccn1C)CC2,20.5%
7,CC(C)c1noc(CCC(=O)NC(C)c2nnc3n2CCC3)n1 (stereo not drawn),20.6%
8,CC(c1nc(-c2ccccc2)no1)N1CCc2c(ncn2C2CC2)C1 (stereo not drawn),78.3%
9,CC1(C)CNC(=O)CN(C(=O)Cc2ccccc2)C1,-1.99%
10,Cc1ccsc1-c1nc(CN(C)Cc2noc(C(C)C)n2)c(C)o1,30%
11,COc1nn(C)cc1C(=O)N1CCC(c2ccccc2)C1 (stereo not drawn),11.8%
12,CCn1cc(NC(=O)NCC(C)N2CCCC2)cn1 (stereo not drawn),31.8%
13,CN1CCC(Cc2noc(-c3cccc4c3OCC4)n2)CC1,34.5%
14,Cc1nn(C)cc1C(=O)N1CCCC(n2cncn2)C1 (stereo not drawn),9.14%
15,O=C(c1cc2c(s1)CCN2C(=O)C1CC1)N1CCCC1,23.3%
16,Cc1ccc(CN2CCCC3(CCCN3S(C)(=O)=O)C2)s1 (stereo not drawn),63.8%
17,O=C(O)c1cncc(Cc2ccccc2F)c1,-8.58%
18,CC(C)C(C)(O)CNc1cccc(F)c1C#N (stereo not drawn),-23.8%
19,CN1CCN(Cc2noc(CCc3nc(-c4ccccc4)no3)n2)CC1,74.4%
20,Cc1cc(C)c(CNC(=O)N2CCCC2c2cc(C)on2)c(=O)[nH]1 (stereo not drawn),81.3%
21,COCCN1CCC2(CC1)CC(N1CCOCC1)c1ccc(C)cc12 (stereo not drawn),48.4%
22,O=C(Cc1csc(-c2ccccc2Cl)n1)NCc1cccc(C(=O)O)c1,17.1%

row,Structure (SMILES),INHIBITION
1,Fc1ccc(CNCc2nnc3n2CC(C(F)(F)F)CC3)c(F)c1 (stereo not drawn),63%
2,Cc1ccc(N2CC[C@H]3OCC[C@@]3(C(=O)N(C)C)C2)nn1,24.3%
3,CCc1nn(C)c(Cl)c1CN1CCCC2(CC1)CN(C)C(=O)O2 (stereo not drawn),53.4%
4,O=S(=O)(C1CC1)N1CCO[C@H]2[C@H](Oc3cccnc3)CC[C@@H]21,-21.1%
5,c1ccc2c(c1)C(NC1CCCC1)CC21CCNCC1 (stereo not drawn),71.1%
6,Cc1nnc2n1CCN(C(C(=O)NC(C)C)c1ccccc1)C2 (stereo not drawn),15.2%
7,COCCN1CCN(CC(O)c2cc(OC)ccc2OC)CC1 (stereo not drawn),-94.3%
8,CN1CC(=O)N(c2cccnc2)CC12CCN(C(=O)C1CCCCC1)C2 (stereo not drawn),31.2%
9,CC(C)C1CCCN1CC(=O)NCc1ccc(OCC(N)=O)cc1 (stereo not drawn),12.8%
10,c1cc(-c2nc3c(c(NCCc4c[nH]cn4)n2)CCNCC3)ccn1,5.41%
11,COCCN1CCC(NCc2c(F)cccc2F)C1 (stereo not drawn),25.4%
12,CN(CCc1nc(-c2cccc(Cl)c2)no1)CCn1cccn1,12.6%
13,c1ccc(OC2COC3(CCN(Cc4ccccn4)CC3)C2)cc1 (stereo not drawn),81.2%
14,Cc1ccc(CN2CC3(CCN(C(=O)c4cccnc4)C3)C2)o1,71.1%
15,Cc1cn2c(n1)CCC(NC(=O)CCCn1cncn1)C2 (stereo not drawn),29.2%
16,Fc1ccc(C2(c3noc(CCN4CCCCO4)n3)CCOC2)cc1 (stereo not drawn),-23.4%
17,Cc1cc(C(=O)CN2CCN(c3cnccn3)CC2)c(C)n1C(C)C,17.7%
18,CCOC(=O)c1nc(CC(=O)Nc2ccccc2)no1,45.5%
19,Fc1ccc(NCc2ncc[nH]2)cc1Br,58.1%
20,CCCN(CC)C(=O)c1cc(Cn2c(C)nc3ccccc32)[nH]n1,75.7%
21,Cn1cnnc1-c1ccnc(NCc2ccc(Br)cc2)c1,8.05%
22,CC(C)(CO)CCCNC(=O)NC1(C)Cc2ccccc2C1,47.2%

row,Structure (SMILES),INHIBITION
1,O=C(O)c1cc2c(nc1-c1ccncc1)CCN(C1CCOC1)CC2 (stereo not drawn),-28.2%
2,CC[C@@H](C)[C@@H](N)C(=O)Nc1cccc(-c2cnc(N(C)C)nc2)c1,76.8%
3,COc1ccc(C)cc1CC(=O)NC(CC(=O)O)c1ccc(F)cc1 (stereo not drawn),58.3%
4,CC(C)(C)CCN1CCC(c2nnc(Cn3cccn3)n2C2CC2)CC1,32.2%
5,COc1cccc(C(=O)N2CCCCC2c2nccs2)c1OC (stereo not drawn),-7.35%
6,CCc1n[nH]c(C2CN(CCCS(C)(=O)=O)CCO2)n1 (stereo not drawn),9.14%
7,CCCc1noc(CCC(=O)N2CCCC(c3ccn[nH]3)C2)n1 (stereo not drawn),16.8%
8,Cc1nn(C)c(C)c1C(=O)NC(C)CC(=O)c1cccs1 (stereo not drawn),61.4%
9,CCN(CC)c1ncc(CNC2CCc3nc(C(C)C)nn3C2)s1 (stereo not drawn),-3.54%
10,CN1C[C@H]2CC[C@@H](CC1=O)N2C(=O)c1ccc(-c2ccccc2)[nH]c1=O,-45%
11,Cc1ccccc1-c1noc(CN2CCn3c(nnc3C3CC3)C2)n1,55.9%
12,COc1ccc(S(=O)(=O)N2CCc3ccc(Cl)cc32)cc1C(=O)O,-54.6%
13,Cc1cc(CN(C)Cc2csc(-c3cccs3)n2)n[nH]1,57%
14,COCCN1C(=O)CCC12CCCN(Cc1nccs1)CC2 (stereo not drawn),48.6%
15,Cc1cc(C)c(C#N)c(N2CCC3(CCCN(CCO)C3=O)C2)n1 (stereo not drawn),-17.2%
16,CCOc1nc2cnccc2n(CC(=O)NCc2ccco2)c1=O,46.7%
17,O=C(NCCC(O)c1ccoc1)Nc1cccs1 (stereo not drawn),13.8%
18,CN1CC(=O)N(c2ccsc2)CC12CCN(C(=O)c1ccc[nH]1)C2 (stereo not drawn),15.9%
19,CC(C)c1noc(CCC(=O)NC(C)c2ccccn2)n1 (stereo not drawn),-40.96%
20,CC(=O)N[C@@H]1CN(c2nc(C(N)=O)cs2)C[C@H]1c1ccc(C)o1,35%
